Laboratory results as given in the supplement of paper PMC4840960.
Counter-ions that a name gives are not always drawn.

system: E18 rat cortical neuron-glia co-culture; assay: myelination (MBP fiber length per Olig2+ nucleus), % of 1 µM DAPT response (DMSO = 0) (% of DAPT); higher = more myelination, active = 50 or more; settings: 1 µM; treatment time: 8 days (DIV5-DIV13)
How it was run: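 Primary E18 rat cortical co-cultures (papain-dissociated, 20,000 cells/well on poly-d-lysine/laminin 96-well plates) received library compounds at 1 or 5 µM in myelination medium from DIV5 to DIV13. Cells were fixed in 4 % paraformaldehyde and immunostained for MBP and Olig2 with DAPI, and four 10X fields per well in duplicate wells were analysed. Myelination was continuous straight MBP fiber length per Olig2+ nucleus, normalised to 0.1 % DMSO (0) and a 1 µM positive control (100).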

| Structure (SMILES) | myelination |
| --- | --- |
| CC(C)(O)[C@@H]1[C@H]2OC(=O)[C@@H]1[C@]1(O)C[C@H]3O[C@]34C(=O)O[C@H]2[C@]14C [Picrotin] | -12.7 (inactive) |
| Cc1nnc2n1-c1ccc(Cl)cc1C(c1ccccc1)=NC2 [Alprazolam] | -26.1 (inactive) |
| CN1C(=O)COc2c(C(=O)NC3CN4CCC3CC4)cc(Cl)cc21 (stereo not given) [Azasetron] | -6.5 (inactive) |
| CC[C@@H]1C=CC=CC[C@H](C)[C@@H](O)[C@@H](C)C(=O)[C@H](C)[C@@H](O)[C@H](C)C(=O)[C@H](C)[C@@H](O)[C@H](C)C=CC(=O)O[C@H]2[C@@H](C)[C@@H](CC1)O[C@@]1(CC[C@@H](C)[C@@H](C[C@H](C)O)O1)[C@@H]2C [Oligomycin C] | -6.58 (inactive) |
| CC(C)N(CCC(C(N)=O)(c1ccccc1)c1ccccn1)C(C)C (stereo not given) [Disopyramide] | -13.9 (inactive) |
| COc1ccc(C(CN(C)C)C2(O)CCCCC2)cc1 (stereo not given) [Venlafaxine] | -11.7 (inactive) |
| C[C@]12CC[C@H]3[C@@H](CCC4=CC(=O)CC[C@@H]43)[C@@H]1CC[C@@H]2O [Nandrolone] | -3.41 (inactive) |
| CN1[C@@H]2C[C@@H](OC(=O)[C@H](CO)c3ccccc3)C[C@H]1[C@@H]1O[C@@H]12 [Scopolamine hydrobromide] | -49.5 (inactive) |
| C[C@H]1CCC[C@H](O)CCCCCc2cc(O)cc(O)c2C(=O)O1 [Zeranol] | -13.7 (inactive) |
| C[C@]12CC[C@H](O)CC1=CC[C@@H]1[C@@H]2CC[C@]2(C)C(=O)CC[C@@H]12 [Dehydroepiandrosterone] | 18.9 (inactive) |
